What all share (experiment): NCI-60 one-dose screen, 48 h (100 = growth as untreated, 0 = no growth, -100 = all killed)
Common to all, as to conditions: 10 µM unless noted

Test [1] deals with NCI-H23 lung.
Test [2] deals with NCI-H226 lung.
The test system of test [3] is NCI-H322M lung.
Test [4] deals with HOP-62 NSCLC.
The subject of test [5] is NCI-H460 lung.
Test [6] has as its system HOP-92 NSCLC.
Test [7] has as its system NCI-H522 lung.
In test [8] the test system is A549/ATCC NSCLC.
In test [9] the test system is 786-0 renal.
Test [10] has as its system COLO 205 colon.
Test [11] has as its system DU-145 prostate.
The test system of test [12] is K-562 leukemia.
Test [13] relates to MALME-3M melanoma.
In test [14] the test system is MDA-MB-231 breast.
Test [15] has as its system RXF 393 renal.
For test [16], the system named is SF-268 CNS.
The test system of test [17] is SF-295 CNS.
For test [18], the system named is SF-539 CNS.
The test system of test [19] is UACC-257 melanoma.
Test [20] has as its system M14 melanoma.

From PubChem BioAssay (NCI) come the findings set out here.

About 83,000 compounds went through this panel and 20% of them were active in at least one assay; those are over-represented in the sample as a whole.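 Compound tested at a single concentration for 48 hours in 96-well plates; a percent growth value below 10 was scored as active.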 A number with no mark means an inactive call. Calls of active or inactive are those of the source.

As for `O=C(Nc1cccc(Cl)c1)c1cc(Cl)ccc1O`, the growth in test [1] is 0.837% (active); in [2], -2.52% (active); in test [3], 4.17% (active); in test [4], 5.65% (active); in test [5], 2.08% (active); in test [6], -32% (active). Besides, the growth in test [7] is -2.31% (active); in test [8] it was 14.7%; in test [9], 5.54% (active); in test [10], 78.6%; in [11], 24.1%; in [12] it was 15.5%. In addition, the growth in test [13] is -17.8% (active); in [14], 1.35% (active); in [15], -12.3% (active); in test [16] it was 18%; in test [17], -60.3% (active); in test [18], 19.4%. For the same compound, the growth was -4.11% (active) in test [19] and 8.3% (active) in test [20].

Turning to `CCCCCCCCCCCCCCCC(=O)OC[C@@]1(O)C[C@@]23CC[C@@H]4C(C)(C)[C@H](O)CC[C@@]4(C)[C@@H]2CC[C@H]1C3`, the growth in test [1] is 98%; in [2], 99.2%; in test [3], 114%; in [4], 101%; in test [5], 107%; in [6], 113%. Further, the growth in test [7] is 91.2%; in [8], 104%; in [9], 0.227% (active); in [10] it was 115%; in test [11], 108%; in test [12] it was 98%. The growth was 114% in test [13]; 110% in test [14]; 101% in test [16]; 112% in [17]; 97.8% in test [18]; 110% in test [19].

As to `Fc1ccc(C2CC(c3cccc(Nc4ccncc4)c3)=NN2c2ccc(Cl)cc2)cc1` (stereo unspecified), the growth in [1] was 88.6%; in test [2], 91.4%; in test [3], 78%; in [4], 64.9%; in [5] it was -53.9% (active); in test [6], 52.2%. Besides, the growth is 83.1% in [7]; 52.6% in [8]; 104% in test [9]; -59.8% (active) in [10]; 52% in test [11]; 1.22% (active) in test [12]. The growth is 33.1% in test [13]; 60.7% in test [14]; 77.9% in test [16]; 66.5% in [17]; 84.1% in test [18]; 80.8% in test [19].

As to `COc1cc2nc(-c3ccc(C(F)(F)F)cc3)cc(OCCCN3CCC(O)CC3)c2cc1OC`, the growth is 57.9% in test [1]; -9.29% (active) in test [2]; 61.1% in test [3]; 45.3% in test [4]; 16.5% in [5]; 19.9% in test [6]. Besides, the growth in test [7] was 10.5%; in test [8], 27.7%; in test [9], 42.7%; in test [10], 26.5%; in test [11], 28.3%; in [12], 6.21% (active). In addition, the growth in test [13] is 43.9%; in test [14], 11.2%; in test [15], 42.1%; in [16], 49.9%; in test [17], -43.5% (active); in [18], 45.5%. The growth in [19] was -8.17% (active); in test [20], -55.9% (active).

For the compound `O=C1C(=O)c2c(nc3ncccn23)-c2ccccc21`, the growth in test [1] is -49.4% (active); in test [2], -83.2% (active); in [3], -96.7% (active); in [4], -90.4% (active); in [5] it was -49.3% (active); in test [6], -84.1% (active). Also, the growth in [7] was -60.7% (active); in [8] it was -35.6% (active); in test [9] it was -94.9% (active); in [10] it was -70.7% (active); in test [11] it was -96.8% (active); in [12] it was -43.5% (active). For the same compound, the growth in test [13] was -96.9% (active); in test [14], -55.3% (active); in [15] it was -97.2% (active); in test [16], -70.8% (active); in test [17] it was -97.8% (active); in test [18], -98.3% (active). Also, the results for the growth in test [19] and in [20] were -95.4% (active) and -87% (active), respectively.

Turning to `O=C(Nc1ccc2cc3ccc(NC(=O)NC4CCCCC4)cc3nc2c1)NC1CCCCC1`, the growth in test [1] was 87.5%; in [2], 97.7%; in test [3] it was 104%; in test [4] it was 89.2%; in [5] it was 103%; in [6] it was 99.8%. Also, the growth is 103% in test [7]; 101% in [8]; 60.1% in test [9]; 100% in test [10]; 97.3% in [11]; 16.8% in test [12]. Moreover, the growth was 106% in test [13]; 101% in test [14]; 15.7% in [15]; 68.1% in [16]; 45.6% in test [17]; 50.1% in test [18]. Also, the growth in [19] is 99.8%; in test [20], 90.5%.

In the case of `CC(=O)c1cc2c(N)c(C(=O)Nc3cncc4ccccc34)sc2nc1C`, the growth is 101% in test [1]; 105% in test [2]; 113% in test [3]; 93.5% in test [4]; 110% in test [5]; 98.6% in test [6]. For the same compound, the growth is 92.1% in test [7]; 106% in test [8]; 98.4% in test [9]; 121% in [10]; 115% in test [11]; 81.7% in [12]. For the same compound, the growth in [13] is 112%; in test [14], 86.2%; in [15], 100%; in test [16], 105%; in test [17], 97.2%; in test [18], 98.3%. The results for the growth in test [19] and in test [20] were 104% and 94%, respectively.
